{"source": "PubChem BioAssay (NCI)", "note": "Compounds without any hit were thinned out: in the full panel of roughly 83,000, 20% have a hit.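 Each cell line was grown in a 96-well plate and treated with one concentration of compound for 48 hours. Values below 10 were considered active.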 Active and inactive are the calls of the source."}
{"tested_on": "COLO 205 colon", "test": "NCI-60 one-dose screen, 48 h (100 = growth as untreated, 0 = no growth, -100 = all killed)", "settings": "10 µM unless noted"}
{"smiles": "Cn1cc(-c2nnc(-c3cn(C)c4ncccc34)o2)c2ccccc21", "growth": "25.7% (inactive)"}
{"smiles": "Cc1ccc(C2=C/C(=C/c3ccc(Br)cc3)C(=O)N2CCc2ccc(S(N)(=O)=O)cc2)cc1", "growth": "115% (inactive)"}
{"smiles": "COc1ccc2nc3cc(Cl)ccc3c(Nc3ccc(O)cc3)c2c1", "growth": "76.8% (inactive)"}
{"smiles": "CCCCN(CC)CC(CC)Nc1cc(OC)cc2cccnc12", "note": "(stereo not drawn)", "growth": "119% (inactive)"}
{"smiles": "O=C(Nc1cccc2ccccc12)c1cc2ccccc2cc1O", "growth": "112% (inactive)"}
{"smiles": "C=C(C)[C@@H]1CC[C@]2(COCCC#N)CC[C@]3(C)[C@H](CC[C@@H]4[C@@](C)(CCCNCCC#N)[C@H](C(=C)C)CC[C@]43C)[C@@H]12", "growth": "11.3% [100 µM] (inactive)"}
{"smiles": "Cc1ccc(-c2cn(C/C=C3\\C=CN(S(=O)(=O)c4ccccc4)CC3)nn2)cc1", "growth": "129% (inactive)"}
{"smiles": "CN(C)c1ccc(-c2ccc(-c3ccc(C(=N)N)cc3)s2)cc1", "growth": "-66.6% (active)"}
{"smiles": "CCOC(=O)c1nn(C2CCCCO2)c2ccc(NC(=O)CN3CCOCC3)cc12", "note": "(stereo not drawn)", "growth": "118% (inactive)"}
{"smiles": "Cn1cc(-c2noc(-c3cn(C)c4ncc(Br)cc34)n2)c2cc(Cl)ccc21", "growth": "66.4% (inactive)"}
{"smiles": "Cc1cc2c(C(C)C)c(O)c(O)c(C=NCc3ccoc3)c2c(O)c1-c1c(C)cc2c(C(C)C)c(O)c(O)c(C=NCc3ccco3)c2c1O", "growth": "10.6% (inactive)"}
{"smiles": "Cc1cccc(C[C@H](NC(=O)Nc2ccc(C)cc2F)C(=O)N[C@@H]2C(=O)N3C[C@H](O)C[C@H]3C(=O)N3CCN(C)C[C@H]3C(=O)N[C@@H](C)C(=O)N3C[C@H](C)C[C@H]3C(=O)O[C@H]2C)c1", "growth": "12.4% (inactive)"}
{"smiles": "COc1cc2c(c(Br)c1N)-c1cc(Br)c(N)cc1C2=O", "growth": "79.3% (inactive)"}
{"smiles": "CCN(CC)CCSC(=O)C(O)(c1ccccc1)C1CCCC1", "note": "(stereo not drawn)", "growth": "144% (inactive)"}
{"smiles": "CCN(CC)CCCOc1ccc2c(c1)O/C(=C\\c1cccc(OC)c1)C2=O", "growth": "94.7% (inactive)"}
{"smiles": "CCOC(=O)/C(C#N)=C(\\C)CCc1ccccc1", "growth": "132% (inactive)"}
{"smiles": "O=C(CCN1CCCCC1)c1ccc(Cl)cc1", "growth": "107% (inactive)"}
{"smiles": "C[C@H]1[C@H](C)CC[C@]2(C(=O)O)CC[C@]3(C)C(=CC[C@@H]4[C@@]5(C)C/C(=C/c6ccco6)C(=O)C(C)(C)[C@@H]5CC[C@]43C)[C@H]12", "growth": "-60.9% [100 µM] (active)"}
{"smiles": "Cc1ccc(NC(=O)N[C@@H](Cc2cc(F)cc(F)c2)C(=O)N[C@@H]2C(=O)N3CCC[C@H]3C(=O)N3CCOC[C@H]3C(=O)N[C@@H](C)C(=O)N3C[C@H](C)C[C@H]3C(=O)O[C@H]2C)cc1", "growth": "10% (active)"}
{"smiles": "CCCCOC(=O)c1c(C)[nH]c(/C=C2\\N=C(c3ccc[nH]3)C=C2OC)c1C", "growth": "-29.2% (active)"}
{"smiles": "O=C(O)c1cn(C2CC2)c2cc(N3CCN(Cc4cc(Cl)ccc4O)CC3)c(F)cc2c1=O", "growth": "75.7% (inactive)"}
{"smiles": "C[n+]1cccc(NC(=O)c2ccc3ccc4ccc(C(=O)Nc5ccc[n+](C)c5)nc4c3n2)c1", "growth": "75.3% (inactive)"}
{"smiles": "O=c1cc(-c2ccccc2)oc2cc(OCc3cn(Cc4ccc(F)cc4)nn3)cc(O)c12", "growth": "103% [100 µM] (inactive)"}
{"smiles": "CCc1ccc(NC(=O)N[C@@H](Cc2cc(F)cc(F)c2)C(=O)N[C@@H]2C(=O)N3C[C@H](O)C[C@H]3C(=O)N3CCOC[C@H]3C(=O)N[C@@H](C)C(=O)N3C[C@H](C)C[C@H]3C(=O)O[C@H]2C)cc1", "growth": "11.1% (inactive)"}
{"smiles": "C=C(CC(=O)OC)C(C)=O", "growth": "116% (inactive)"}
{"smiles": "O=C1/C(=C\\c2cn(CC(O)CN3CCCCC3)c3ccccc23)c2ccccc2N1c1c(Cl)cccc1Cl", "note": "(stereo not drawn)", "growth": "-99.1% (active)"}
{"smiles": "CC/C=C(\\C)C(CCC)(CN=O)C(=O)OCC", "note": "(stereo not drawn)", "growth": "104% (inactive)"}
{"smiles": "CN(C)C(=S)Sc1ccc([N+](=O)[O-])cc1[N+](=O)[O-]", "growth": "-22.7% (active)"}
